Results reported in the supplement of paper PMC7411054.

How the values were obtained:
Experiment in all cases: lowest phenotypically active concentration; higher = less potent
Conditions in all cases: treatment time: 24 h
HepG2-CANX-COX4 = system: HepG2-CANX-COX4
Summary of the method: (§1)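 Two criteria together defined phenotypic activity: deviation and reproducibility. Deviation meant ≥3 of 4 wells beyond the 95th percentile of Euclidean distances in solvent control wells, and reproducibility meant a median replicate Pearson correlation above the 95th percentile of non-replicates. Wells had been treated for 24 h at 0.3, 1, 3 or 9 µM in fifteen gene-edited A549, HepG2 and WPMY1 reporter lines before live imaging.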

HepG2-GM130-SQSTM1 = system: HepG2-GM130-SQSTM1
Summary of the method: as §1

HepG2-TP53BP1-CLTA = system: HepG2-TP53BP1-CLTA
Summary of the method: as §1

HepG2-TUBA1B-RELA = system: HepG2-TUBA1B-RELA
Summary of the method: as §1

WPMY1-ACTB-RAB5A = system: WPMY1-ACTB-RAB5A
Summary of the method: as §1

WPMY1-TP53BP1-CLTA = system: WPMY1-TP53BP1-CLTA
Summary of the method: as §1

WPMY1-GM130-SQSTM1 = system: WPMY1-GM130-SQSTM1
Summary of the method: as §1

WPMY1-TUBA1B-RELA = system: WPMY1-TUBA1B-RELA
Summary of the method: as §1

Measured: lowest phenotypically active concentration

N#Cc1cccc(-c2c[nH]c3ncnc(N4CCOCC4)c23)c1
1 µM: HepG2-TUBA1B-RELA
9 µM: WPMY1-ACTB-RAB5A
3 µM: HepG2-CANX-COX4 | HepG2-GM130-SQSTM1 | HepG2-TP53BP1-CLTA | WPMY1-TP53BP1-CLTA

O=c1cc(N2CCOCC2)oc2c(-c3cccc4c3sc3ccccc34)cccc12
9 µM: WPMY1-TUBA1B-RELA
3 µM: HepG2-CANX-COX4 | WPMY1-GM130-SQSTM1 | WPMY1-TP53BP1-CLTA
1 µM: all other assays above

CCCCCCCCCCCCC/C=C/[C@@H](O)[C@H](CO)N(C)C [N,N-Dimethylsphingosine]
9 µM: HepG2-GM130-SQSTM1 | HepG2-TUBA1B-RELA | WPMY1-TP53BP1-CLTA
3 µM: all other assays above

O=C(NCCN1CCC(n2c(=O)[nH]c3ccccc32)CC1)c1cc2cc(F)ccc2[nH]1
9 µM: all assays above

CC(CN1c2ccccc2Sc2ccccc21)N(C)C (stereo not given) [promethazine]
not listed: HepG2-CANX-COX4
9 µM: all other assays above

CN(C)CCCN1c2ccccc2CCc2ccc(Cl)cc21 [clomipramine]
not listed: HepG2-CANX-COX4 | HepG2-GM130-SQSTM1
9 µM: all other assays above

CCOC(=O)c1c(CSc2ccccc2)n(C)c2cc(Br)c(O)c(CN(C)C)c12 [arbidol]
9 µM: HepG2-CANX-COX4 | HepG2-GM130-SQSTM1 | HepG2-TP53BP1-CLTA | HepG2-TUBA1B-RELA | WPMY1-GM130-SQSTM1

CNCCCN1c2ccccc2CCc2ccccc21 [desipramine]
9 µM: HepG2-TUBA1B-RELA | WPMY1-ACTB-RAB5A | WPMY1-GM130-SQSTM1 | WPMY1-TUBA1B-RELA

CN(C)CCCN1c2ccccc2Sc2ccc(C(F)(F)F)cc21 [triflupromazine]
9 µM: HepG2-TUBA1B-RELA | WPMY1-ACTB-RAB5A | WPMY1-GM130-SQSTM1 | WPMY1-TUBA1B-RELA

CNCCCC12CCC(c3ccccc31)c1ccccc12 [maprotiline]
3 µM: HepG2-TUBA1B-RELA
not listed: HepG2-CANX-COX4
9 µM: all other assays above

O=C(Nc1nc2cc(C(F)(F)F)cc(NC3CC3)n2n1)c1cccnc1
3 µM: HepG2-CANX-COX4 | WPMY1-ACTB-RAB5A | WPMY1-TP53BP1-CLTA
9 µM: HepG2-TP53BP1-CLTA | HepG2-TUBA1B-RELA

COc1cc(NC(=O)c2cccc(-n3cc(NC(=O)Nc4cccc(C)c4)cn3)c2)cc(OC)c1OC
9 µM: WPMY1-GM130-SQSTM1 | WPMY1-TUBA1B-RELA
